Experimental findings from paper PMC6212790, “How bacterial xenogeneic silencer rok distinguishes foreign from self DNA in its resident genome” are described below.

The full ranking holds about 33,000 sequences; the median of “e-score” is about -0.037, and the highest 2% start at about 0.34. The full list was thinned out, with the highest values kept by preference.

For the assay, the target named is T1, GST-Rok (full length) (Bacillus subtilis subsp. subtilis str. …, UniProt O34857 1-191).
T1 sequence: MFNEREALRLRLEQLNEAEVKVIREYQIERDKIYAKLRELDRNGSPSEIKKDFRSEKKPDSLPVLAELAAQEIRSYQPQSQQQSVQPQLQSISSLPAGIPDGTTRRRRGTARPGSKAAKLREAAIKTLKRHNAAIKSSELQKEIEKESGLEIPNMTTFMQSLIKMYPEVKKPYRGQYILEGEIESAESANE
In words: protein binding microarray; Rok is a gene silencer of Bacillus subtilis; high values mean tight binding. The conditions noted are these: protein: recombinant; tags: GST (pTH5325, pDEST15-Magic modified); dsDNA, one strand shown. A digest of the protocol: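 Each has a 25-mer constant primer and a 35-mer variable part from a de Bruijn sequence of order 10, covering every non-palindromic 8-mer at least 32 times (palindromic 16). Preference for each 8-mer is given as a rank-based, unitless enrichment score (E-score). Its range runs from 0.5 (most favored) to −0.5 (most disfavored).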
Take ACCGGCAG: the binding signal is -0.0541 E-score. The result for TACTTACA reads 0.331 E-score.

Consider TAATTTCA, for which the binding signal was 0.273 E-score. As to CTATGTCA, the binding signal was 0.225 E-score. Consider AAATATGA, for which the binding signal is 0.199 E-score. The result for ACTATTAG reads 0.244 E-score; that for GCATTAGA, 0.129 E-score. The result for ATGAGATA reads 0.346 E-score. Regarding CCCATGTA, the binding signal came out at 0.12 E-score. In the case of CTACTGAA, the binding signal is 0.0898 E-score.

On to CGATCTAA, for which the binding signal turned out to be -0.00615 E-score.

Turning to ATTATAGA, the binding signal was 0.353 E-score.

Turning to AATAGTAT, the binding signal was 0.292 E-score. For the sequence AAACTACG, the binding signal was determined as 0.377 E-score. The result for GTTATTCA reads 0.0398 E-score; that for ACACTATA, 0.245 E-score. With AGATTAAT, the binding signal was determined as 0.346 E-score. The result for GTTATTGA reads 0.0636 E-score. As for ACTGGCCG, the binding signal is 0.00991 E-score.

Take TAAATACA: the binding signal worked out at 0.333 E-score.

As to AATCTAAT, the binding signal was 0.263 E-score.

As for ATGTTATC, the binding signal was 0.206 E-score. The result for TCGAGAAA reads 0.135 E-score; that for CGTCGCGC, 0.0557 E-score; that for CGTGGTAG, 0.295 E-score. The result for AAGGTAGA reads 0.288 E-score; that for CTATAATC, 0.279 E-score. The result for GTACGGTA reads 0.232 E-score; that for GAGTAGAA, 0.202 E-score. On to ACACGTGC, for which the binding signal turned out to be -0.0468 E-score. The result for CCATATAG reads 0.0758 E-score; that for GCAGAACC, -0.0431 E-score.

For the sequence TAACTAAA, the binding signal stood at 0.151 E-score. The result for ATACTAAG reads 0.175 E-score; that for CTATTTAC, 0.342 E-score. The result for AGATGTAA reads 0.17 E-score; that for CATACTTC, 0.191 E-score; that for GTAGATAC, 0.359 E-score. The result for ATAAGGAC reads -0.2 E-score; that for GATACATA, 0.388 E-score; that for GTAGTTAA, 0.431 E-score. Regarding ATAAACAA, the binding signal is 0.0341 E-score.

For the sequence TCTAGTAA, the binding signal is 0.351 E-score. CATGGTAC: the binding signal is 0.13 E-score. The result for GTTATTTA reads 0.197 E-score; that for ATACAATA, 0.359 E-score; that for ATACTACA, 0.408 E-score. Turning to ATTTTACG, the binding signal was 0.219 E-score. Regarding AATAGAGA, the binding signal is 0.239 E-score. Consider CATGCCGA, for which the binding signal is 0.0242 E-score. The result for GACTAGTC reads 0.224 E-score; that for AATAACTG, 0.195 E-score.

Take ATACAATG: the binding signal is 0.254 E-score. On to AATACTAC, for which the binding signal came out at 0.419 E-score.

As for ATAATCTC, the binding signal is 0.161 E-score. Regarding CGATATTA, the binding signal was 0.213 E-score. The result for CGAACCCG reads -0.099 E-score. The result for GAACAGTA reads 0.264 E-score; that for TAAAACTA, 0.375 E-score. In the case of GAACACCA, the binding signal was found to be -0.0539 E-score.

For ACATATTA, the binding signal is 0.345 E-score. The result for TAGAAGAA reads 0.109 E-score; that for ACTAGTGA, 0.172 E-score; that for GCATGCTA, 0.111 E-score.

Consider CAACTAGC, for which the binding signal was 0.203 E-score. Regarding TGCAGTAA, the binding signal is 0.194 E-score. The result for AGAGCTAG reads -0.0248 E-score.

As to ACTATAGT, the binding signal is 0.409 E-score.

In the case of GCCGTTAA, the binding signal is -0.0418 E-score. As for CGTACAAC, the binding signal stood at 0.103 E-score. The result for CTCACTGC reads 0.0486 E-score. The result for ATACACAT reads 0.303 E-score; that for AATGACAA, 0.16 E-score; that for ATATTTTG, 0.297 E-score. The result for GTCTATCA reads -0.00992 E-score; that for ATAAATTG, 0.336 E-score. Turning to AGCTACAA, the binding signal is 0.205 E-score. The result for CCTAATTA reads 0.228 E-score; that for CCACCTAA, -0.104 E-score.

With AACTATAT, the binding signal came to 0.362 E-score. Turning to GTAGTATA, the binding signal amounted to 0.423 E-score. The result for GAGACTGA reads 0.0243 E-score; that for AACGACGA, 0.183 E-score; that for GATACATC, 0.186 E-score. The result for ATCGAAAA reads 0.0373 E-score; that for TGTGAGAA, 0.216 E-score; that for CAATTATC, 0.2 E-score.

Turning to CACTACTC, the binding signal turned out to be 0.00906 E-score. Regarding GTATTCAA, the binding signal turned out to be 0.0317 E-score. The result for GTAGTTTA reads 0.382 E-score. In the case of CAGTAGAA, the binding signal was 0.391 E-score.

Take GGGTAGAC: the binding signal came to -0.127 E-score. As for GGTAGGAC, the binding signal is 0.0568 E-score. On to GGATGTTA, for which the binding signal amounted to 0.0229 E-score.
